What all share (conditions): mRNA level, 48 h; actives raise or lower the signal
Read-out in experiment [1]: Apoptosis regulator Bcl-2 (Homo sapiens) (UniProt P10415)
In words: LTEA_HepaRG_BCL2: Life Technologies and Expression Analysis (LTEA) Assay for Bcl-2 gene using HepaRG (AID 2283475). A digest of the protocol: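 Differentiated human HepaRG cells in serum-free induction medium exposed 48 h, in duplicate, to 8-point half-log series from 100 uM in 0.5% DMSO. BCL2 mRNA by qRT-PCR (TaqMan/Fluidigm), normalized to ACTB, GAPDH, POLR2A; bidirectional fit against DMSO.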

Read-out in experiment [2]: Bcl-2 (BID) gene, BID (gene 637)
In words: LTEA_HepaRG_BID: Life Technologies and Expression Analysis (LTEA) Assay for Bcl-2 (BID) gene using HepaRG (AID 2283476). The method in brief: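 Gene expression by qRT-PCR in HepaRG cells after 48 h exposure, duplicate wells, eight half-log concentrations topping at 100 uM in 0.5% DMSO. Normalized to ACTB, GAPDH, POLR2A; bidirectional fitting relative to DMSO.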

Read-out in the next experiment: Caspase-3 (Homo sapiens) (UniProt P42574)
The experiment can be described thus: LTEA_HepaRG_CASP3: Life Technologies and Expression Analysis (LTEA) Assay for cysteine-aspartic acid protease (CASP3) using HepaRG (AID 2283477). A digest of the protocol: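 Differentiated HepaRG cells, plated 48 h, were treated in duplicate in serum-free induction medium for 48 h with eight half-log concentrations up to 100 uM in 0.5% DMSO. CASP3 mRNA measured by qRT-PCR, normalized to ACTB, GAPDH, POLR2A.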

Read-out in experiment [3]: Cytochrome P450 (CYP1A2), CYP1A2 (gene 1544)
In words: LTEA_HepaRG_CYP1A2: Life Technologies and Expression Analysis (LTEA) Assay for Cytochrome P450 (CYP1A2) using HepaRG (AID 2283479). A digest of the protocol:
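Differentiated human HepaRG cells in serum-free induction medium exposed 48 hours in duplicate to 8 half-log concentrations from 100 uM, 0.5% DMSO. CYP1A2 mRNA quantified by qRT-PCR, normalized to ACTB, GAPDH and POLR2A; bidirectional fitting versus DMSO.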

Read-out in experiment [4]: Cytochrome P450 (CYP2B6), CYP2B6 (gene 1555)
In words: LTEA_HepaRG_CYP2B6: Life Technologies and Expression Analysis (LTEA) Assay for Cytochrome P450 (CYP2B6) using HepaRG (AID 2283481). The method in brief: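 Differentiated human HepaRG cells in serum-free induction medium, dosed in duplicate for 48 h over 8 half-log concentrations topping at 100 uM (0.5% DMSO). CYP2B6 mRNA measured by TaqMan qRT-PCR, normalized to ACTB, GAPDH, POLR2A; bidirectional fit versus DMSO.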

Read-out in experiment [5]: Cytochrome P450 2C19 (Homo sapiens) (UniProt P33261)
The experiment can be described thus: LTEA_HepaRG_CYP2C19: Life Technologies and Expression Analysis (LTEA) Assay for CYP2C19 using HepaRG (AID 2283482). A digest of the protocol: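 Differentiated HepaRG cells in serum-free induction medium exposed 48 h in duplicate, 8 concentrations from 100 uM by half-log steps in 0.5% DMSO. CYP2C19 mRNA measured by TaqMan qRT-PCR, normalized to ACTB, GAPDH, POLR2A. Bidirectional fit versus DMSO.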

Read-out in a further experiment: CYP2C8 (gene 1558)
In words: LTEA_HepaRG_CYP2C8: Life Technologies and Expression Analysis (LTEA) Assay for CYP2C8 using HepaRG (AID 2283483). A digest of the protocol: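 CYP2C8 mRNA induction or loss, by qRT-PCR normalized to ACTB/GAPDH/POLR2A, is read in HepaRG cells after 48 h treatment. Concentrations run from 100 uM down in half-log dilutions, with 0.5% DMSO as vehicle and baseline.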

Read-out in a further experiment: CYP2C9 (gene 1559)
The experiment can be described thus: LTEA_HepaRG_CYP2C9: Life Technologies and Expression Analysis (LTEA) Assay for CYP2C9 using HepaRG (AID 2283484). A digest of the protocol:
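Cells plated 48 h, switched to serum-free induction medium, then treated in duplicate for 48 h at eight concentrations (max 100 uM, 0.5% DMSO). RNA then analysed by qRT-PCR for CYP2C9; curves fitted in both directions relative to DMSO.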

Read-out in a further experiment: CYP4A11 (gene 1579)
The experiment can be described thus: LTEA_HepaRG_CYP4A11: Life Technologies and Expression Analysis (LTEA) Assay for CYP4A11 using HepaRG (AID 2283486). The method in brief:
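Differentiated HepaRG cells, 48 h after plating, exposed in duplicate for 48 h to 8 half-log concentrations up to 100 uM in 0.5% DMSO in serum-free induction medium. CYP4A11 mRNA measured by TaqMan qRT-PCR, normalized to ACTB, GAPDH and POLR2A.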

Read-out in experiment [6]: Cytochrome P450 3A4 (Homo sapiens) (UniProt P08684)
In words: LTEA_HepaRG_CYP3A4: Life Technologies and Expression Analysis (LTEA) Assay for CYP3A4 using HepaRG (AID 2283487). The method in brief:
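Differentiated HepaRG cells, plated 48 h, then dosed 48 h in serum-free induction medium with 0.5% DMSO, 8 half-log concentrations up to 100 uM, duplicate. CYP3A4 mRNA by qRT-PCR, normalized to ACTB/GAPDH/POLR2A; bidirectional fit versus DMSO.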

Read-out in experiment [7]: DNA damage-inducible transcript 3 (DDIT3), DDIT3 (gene 1649)
The experiment can be described thus: LTEA_HepaRG_DDIT3: Life Technologies and Expression Analysis (LTEA) Assay for DNA damage-inducible transcript 3 (DDIT3) using HepaRG (AID 2283488). The method in brief:
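HepaRG cells, 48 h after plating, exposed 48 h in serum-free induction medium to 8 half-log concentrations up to 100 uM in 0.5% DMSO, in duplicate. DDIT3 mRNA measured by TaqMan qRT-PCR, normalized to ACTB, GAPDH and POLR2A. Fitted bidirectionally against DMSO.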

Read-out in experiment [8]: Pro-epidermal growth factor (Homo sapiens) (UniProt P01133)
The experiment can be described thus: LTEA_HepaRG_EGF: Life Technologies and Expression Analysis (LTEA) Assay for Epidermal growth factor (EGF) using HepaRG (AID 2283489). The method in brief: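 HepaRG cells (~100,000/well, 48 h pre-culture) exposed in duplicate for 48 h in serum-free induction medium to 8 half-log concentrations up to 100 uM in 0.5% DMSO. EGF mRNA by qRT-PCR, normalized to ACTB/GAPDH/POLR2A; bidirectional fit versus DMSO.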

Read-out in experiment [9]: Early growth response protein 1 (EGR1) transcription factor, EGR1 (gene 1958)
The experiment can be described thus: LTEA_HepaRG_EGR1: Life Technologies and Expression Analysis (LTEA) Assay for Early growth response protein 1 (EGR1) transcription factor using HepaRG (AID 2283490). The method in brief: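 Read-out is EGR1 mRNA level by qRT-PCR, normalized to three housekeeping genes and analysed for gain or loss of signal against 0.5% DMSO. Source cells: human HepaRG, treated 48 h at up to 100 uM in half-log dilutions.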

Read-out in experiment [10]: Ezrin (EZR), EZR (gene 7430)
The experiment can be described thus: LTEA_HepaRG_EZR: Life Technologies and Expression Analysis (LTEA) Assay for Ezrin (EZR) using HepaRG (AID 2283491). The method in brief: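 EZR transcript levels came from Fluidigm qRT-PCR and were normalized to three housekeeping genes after 48 h chemical exposure of HepaRG cells. Dosing used an 8-point half-log series with a 100 uM top concentration in 0.5% DMSO, tested in duplicate; both directions were fitted versus vehicle.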

Read-out in experiment [11]: Cytochrome P450 3A7 (Homo sapiens) (UniProt P24462)
The experiment can be described thus: LTEA_HepaRG_CYP3A7: Life Technologies and Expression Analysis (LTEA) Assay for CYP3A7 using HepaRG (AID 2283492). The method in brief:
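Differentiated HepaRG cells in serum-free induction medium exposed 48 h in duplicate to 8-point half-log series from 100 uM top in 0.5% DMSO. CYP3A7 mRNA by qRT-PCR, normalized to ACTB/GAPDH/POLR2A, bidirectional fit versus DMSO.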

Read-out in a further experiment: CYP3A5 (gene 1577)
In words: LTEA_HepaRG_CYP3A5: Life Technologies and Expression Analysis (LTEA) Assay for CYP3A5 using HepaRG (AID 2283493). A digest of the protocol:
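HepaRG cells, plated 48 h then in serum-free induction medium, dosed in duplicate for 48 h with eight half-log concentrations up to 100 uM in 0.5% DMSO. Gene mRNA by Fluidigm TaqMan qRT-PCR, normalized to ACTB, GAPDH, POLR2A.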

Read-out in experiment [12]: Fatty Acid-Binding Protein 1 (FABP1), FABP1 (gene 2168)
The experiment can be described thus: LTEA_HepaRG_FABP1: Life Technologies and Expression Analysis (LTEA) Assay for Fatty Acid-Binding Protein 1 (FABP1) using HepaRG (AID 2283494). The method in brief:
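HepaRG, 48 h post-plating switched to serum-free induction medium, then dosed 48 h (duplicate, 8 pts, ≤100 uM, 0.5% DMSO). RNA → Fluidigm TaqMan qRT-PCR, FABP1 normed to ACTB/GAPDH/POLR2A. Bidirectional curve fit vs DMSO.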

Read-out in a further experiment: CYP2E1 (gene 1571)
In words: LTEA_HepaRG_CYP2E1: Life Technologies and Expression Analysis (LTEA) Assay for CYP2E1 using HepaRG (AID 2283485). A digest of the protocol:
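HepaRG cells, plated 48 h, then exposed 48 h in serum-free induction medium to eight half-log concentrations from 100 uM in 0.5% DMSO, duplicate. CYP2E1 mRNA by qRT-PCR, normalized to ACTB/GAPDH/POLR2A; bidirectional fit versus DMSO.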

Read-out in experiment [13]: cysteine-aspartic acid protease (CASP8), CASP8 (gene 841)
The experiment can be described thus: LTEA_HepaRG_CASP8: Life Technologies and Expression Analysis (LTEA) Assay for cysteine-aspartic acid protease (CASP8) using HepaRG (AID 2283480). The method in brief: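 HepaRG, 48 h exposure, duplicate wells; 8 conc, half-log from 100 uM, 0.5% DMSO. Serum-free induction medium. CASP8 mRNA by TaqMan qRT-PCR, norm. ACTB/GAPDH/POLR2A; gain/loss fitted vs DMSO.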

This passage reports outcome and AC50 results from PubChem BioAssay (EPA / NIEHS).

Calls of active or inactive are those of the source. The calls were made as follows: active = hit-call score of the fitted dose curve at least 0.9, where 1 is the maximum; inactive = score below 0.9.

Caspase-3 (Homo sapiens), sequence (P42574 whole entry, looked up): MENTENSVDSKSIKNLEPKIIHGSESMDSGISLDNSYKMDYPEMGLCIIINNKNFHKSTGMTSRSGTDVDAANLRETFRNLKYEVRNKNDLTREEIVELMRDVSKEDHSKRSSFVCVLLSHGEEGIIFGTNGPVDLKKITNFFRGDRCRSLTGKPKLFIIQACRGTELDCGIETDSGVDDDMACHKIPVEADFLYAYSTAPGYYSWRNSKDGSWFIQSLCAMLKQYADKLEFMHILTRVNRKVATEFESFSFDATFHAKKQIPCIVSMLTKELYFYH
Apoptosis regulator Bcl-2 (Homo sapiens), sequence (P10415 whole entry, looked up): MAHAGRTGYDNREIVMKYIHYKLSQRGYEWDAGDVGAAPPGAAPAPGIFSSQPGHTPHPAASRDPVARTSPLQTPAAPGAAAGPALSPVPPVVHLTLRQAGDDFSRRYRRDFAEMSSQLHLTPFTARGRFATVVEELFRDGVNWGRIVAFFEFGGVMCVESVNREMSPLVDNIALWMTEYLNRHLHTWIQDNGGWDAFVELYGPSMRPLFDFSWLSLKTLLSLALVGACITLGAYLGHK
Cytochrome P450 2C19 (Homo sapiens), sequence (P33261 whole entry, looked up): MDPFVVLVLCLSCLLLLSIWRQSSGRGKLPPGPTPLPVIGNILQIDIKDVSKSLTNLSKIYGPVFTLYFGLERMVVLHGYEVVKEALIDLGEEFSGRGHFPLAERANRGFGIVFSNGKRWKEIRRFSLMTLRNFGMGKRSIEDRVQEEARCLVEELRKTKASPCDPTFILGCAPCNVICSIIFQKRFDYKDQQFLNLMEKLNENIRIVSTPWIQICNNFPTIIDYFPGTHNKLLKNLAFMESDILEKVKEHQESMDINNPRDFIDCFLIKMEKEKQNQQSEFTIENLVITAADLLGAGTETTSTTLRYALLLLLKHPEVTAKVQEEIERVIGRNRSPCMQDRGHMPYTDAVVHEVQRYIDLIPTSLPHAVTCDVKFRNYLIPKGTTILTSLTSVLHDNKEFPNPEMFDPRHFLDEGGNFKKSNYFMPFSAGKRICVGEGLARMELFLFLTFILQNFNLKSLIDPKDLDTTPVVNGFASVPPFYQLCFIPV
Cytochrome P450 3A7 (Homo sapiens), sequence (P24462 whole entry, looked up): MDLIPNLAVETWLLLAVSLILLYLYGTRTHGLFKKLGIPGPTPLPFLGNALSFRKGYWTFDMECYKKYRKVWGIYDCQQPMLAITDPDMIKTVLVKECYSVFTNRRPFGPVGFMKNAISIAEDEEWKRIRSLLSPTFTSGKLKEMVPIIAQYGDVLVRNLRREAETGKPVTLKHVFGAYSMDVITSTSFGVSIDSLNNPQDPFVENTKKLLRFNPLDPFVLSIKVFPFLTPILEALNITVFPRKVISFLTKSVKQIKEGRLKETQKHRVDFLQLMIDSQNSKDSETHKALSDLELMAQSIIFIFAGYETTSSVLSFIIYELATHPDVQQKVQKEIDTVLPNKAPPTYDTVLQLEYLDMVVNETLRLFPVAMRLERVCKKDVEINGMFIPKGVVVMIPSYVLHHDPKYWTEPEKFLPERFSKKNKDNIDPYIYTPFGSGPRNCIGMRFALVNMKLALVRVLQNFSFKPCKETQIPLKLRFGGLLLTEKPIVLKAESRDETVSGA
Cytochrome P450 3A4 (Homo sapiens), sequence (P08684 whole entry, looked up): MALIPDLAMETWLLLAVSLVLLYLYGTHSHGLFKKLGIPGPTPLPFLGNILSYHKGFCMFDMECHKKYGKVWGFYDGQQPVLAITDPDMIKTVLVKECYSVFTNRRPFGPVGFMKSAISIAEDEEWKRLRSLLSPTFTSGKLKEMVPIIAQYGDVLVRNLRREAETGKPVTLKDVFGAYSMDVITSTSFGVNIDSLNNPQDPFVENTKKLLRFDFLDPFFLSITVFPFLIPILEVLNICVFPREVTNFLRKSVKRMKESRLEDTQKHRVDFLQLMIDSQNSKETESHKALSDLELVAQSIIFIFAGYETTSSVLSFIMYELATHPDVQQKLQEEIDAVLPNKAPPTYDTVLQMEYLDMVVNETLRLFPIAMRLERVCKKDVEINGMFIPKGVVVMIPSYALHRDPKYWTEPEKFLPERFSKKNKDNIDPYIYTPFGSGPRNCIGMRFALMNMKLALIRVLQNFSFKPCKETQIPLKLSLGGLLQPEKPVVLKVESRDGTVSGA

On to `CCCCCCCCN(C)CCCCCCCC`, for which the molecule was called inactive (in [1]; in experiment [2]; with Caspase-3 (Homo sapiens); in [3]; in experiment [4]; in experiment [5]). Also, the molecule was classed as inactive (in the experiment with CYP2C8 (gene 1558); with CYP2C9 (gene 1559); in the experiment with CYP4A11 (gene 1579); in experiment [6]; in experiment [7]; in experiment [8]). In addition, the outcome (in experiment [9]; in experiment [10]; in experiment [11]; in the experiment with CYP3A5 (gene 1577); in [12]) was inactive.

As a reminder, the AC50 is the concentration giving half of the maximal activity seen. Consider `O=C1CCC(C2CCCCC2)CC1`, for which the call (in experiment [1]; in experiment [2]; with Caspase-3 (Homo sapiens); in [4]; in [5]; with CYP2C8 (gene 1558)) was inactive. For the same molecule, the call (in the experiment with CYP2C9 (gene 1559); with CYP2E1 (gene 1571); with CYP4A11 (gene 1579); in [7]; in experiment [8]; in experiment [9]) was inactive. Besides, the outcome (in experiment [10]; with CYP3A5 (gene 1577); in experiment [12]) was inactive. In addition, the AC50 in experiment [3] was 72.5 µM (active); in experiment [6], 32.5 µM (active).

On to `CN(C)c1ccc(C(=C2C=CC(=[N+](C)C)C=C2)c2ccc(N(C)C)cc2)cc1`, for which the half-maximal activity concentration (AC50) is 5 µM (active) in [1]; 12.1 µM (active) in the experiment with Caspase-3 (Homo sapiens); 2.05 µM (active) in experiment [3]; 3.45 µM (active) in experiment [4]; 5.94 µM (active) in experiment [5]; 3.61 µM (active) with CYP2C8 (gene 1558). Moreover, the AC50 is 3.82 µM (active) in the experiment with CYP2C9 (gene 1559); 3.37 µM (active) with CYP4A11 (gene 1579); 1.38 µM (active) in experiment [7]; 88.8 µM (active) in experiment [8]; 67.6 µM (active) in [9]; 32 µM (active) in experiment [10]. For the same molecule, the AC50 with CYP3A5 (gene 1577) is 24.6 µM (active); in [12], 2.76 µM (active). For the same molecule, the outcome in experiment [2] and in experiment [13] was inactive.

As to `CC/C(=C(/CC)c1ccc(O)cc1)c1ccc(O)cc1`, the call (in experiment [1]; in experiment [2]; with CYP2C8 (gene 1558); in experiment [8]; in [10]; in [11]) was inactive. Moreover, the AC50 is 93 µM (active) in the experiment with Caspase-3 (Homo sapiens); 93.2 µM (active) in [13]; 82.4 µM (active) in [4]; 82.1 µM (active) with CYP2E1 (gene 1571); 83.4 µM (active) with CYP4A11 (gene 1579); 67.6 µM (active) in experiment [7]. In addition, the AC50 in [9] is 77.4 µM (active); with CYP3A5 (gene 1577), 50 µM (active); in experiment [12], 94.1 µM (active).
